{"source": "PubChem BioAssay"}
{"experiment": "Primary imaging screen for DUSP6 inhibitors that restore phospho-Erk in transfected HeLa cells, chemical complementation (AID 609)", "details": "HeLa MKP-3 transfected, phospho-Erk imaging KS statistic; measured here: cell density z-score; at 10 µM; cells stimulated with TPA for 15 min"}
{"smiles": "N#CC1=C(SCc2ccccc2)NC2=C(C(=O)CCC2)C1c1ccc2c(c1)OCO2", "note": "(stereo not given)", "z-score": 0.352}
{"smiles": "CC(=O)C1=C(O)C(=O)N(c2cccc(C(=O)O)c2)C1c1ccccc1F", "note": "(stereo not given)", "z-score": -0.336}
{"smiles": "Cc1[nH]nc2cn[nH]c12", "z-score": -0.515}
{"smiles": "CCCCOc1ccc(CSC(CC(=O)O)C(=O)O)cc1", "note": "(stereo not given)", "z-score": -0.61}
{"smiles": "O=S(=O)(c1ccccc1)N1CCC(N2CCCCCC2)CC1", "z-score": -1.31}
{"smiles": "COc1cccc(C2/C(=C(\\O)c3ccc4c(c3)OCCO4)C(=O)C(=O)N2CCN(C)C)c1", "note": "(stereo not given)", "z-score": 1}
{"smiles": "CC1(C)CC(=O)C(C=NCC(O)c2ccccc2)=C(O)C1", "note": "(stereo not given)", "z-score": -1.15}
{"smiles": "Cc1ccccc1C(=O)c1ccc2c(c1)n(C)c(=O)n2C", "z-score": 1.43}
{"smiles": "COC(=O)C(NC(C)=O)(Nc1ccc(Br)cc1)C(=O)OC", "z-score": 0.275}
{"smiles": "CCOC(=O)CSc1nc(N)c(C#N)c(-c2ccc(OC)cc2)c1C#N", "z-score": 0.441}
{"smiles": "COc1cccc(/C(O)=C2/C(=O)C(=O)N(CCCN(C)C)C2c2cccc(Cl)c2)c1", "note": "(stereo not given)", "z-score": 0.0823}
{"smiles": "O=C(O)CC(NCc1ccco1)C(=O)OCC1CCCO1", "note": "(stereo not given)", "z-score": 0.185}
{"smiles": "CNc1oc(-c2ccc(Cl)cc2)nc1C#N", "z-score": -1.3}
{"smiles": "O=C(O)CCCC(=O)Nc1ccn(-c2ccccc2)n1", "z-score": 2.2}
{"smiles": "CCOC(=O)C1=C(C)N=C2SC(C)C(=O)N2C1c1ccc(OC(C)=O)c(OC)c1", "note": "(stereo not given)", "z-score": 0.885}
{"smiles": "CCOc1cccc(-c2nn3c(-c4ccco4)nnc3s2)c1", "z-score": -0.574}
{"smiles": "COc1ccc(/C(O)=C2/C(=O)C(=O)N(c3ncccn3)C2c2ccc(OC)c(OC)c2)cc1", "note": "(stereo not given)", "z-score": -1.58}
{"smiles": "COc1cccc2c(=O)c(SC(F)(F)C(F)C(F)(F)F)c(C)[nH]c12", "note": "(stereo not given)", "z-score": 0.112}
{"smiles": "COc1ccccc1N(O)C1CC(=O)N(c2ccc(F)cc2)C1=O", "note": "(stereo not given)", "z-score": -1.81}
{"smiles": "CC1CN(C2CCN(S(=O)(=O)c3ccccc3)CC2)CC(C)O1", "note": "(stereo not given)", "z-score": 1.27}
{"smiles": "CC(C)OC(=O)c1nn2c(C(F)(F)F)cc(-c3ccc(Br)o3)nc2c1Br", "z-score": -1.28}
{"smiles": "O=S(=O)(c1ccc(Cl)cc1)N1CCC(N2CCCCCC2)CC1", "z-score": -0.279}
{"smiles": "CCCCNC(=O)N1CCOCCOCCN(C(=O)NCCCC)CCOCCOCC1", "z-score": 1.2}
{"smiles": "C=CCc1c(C)c(C#N)c2nc3ccccc3n2c1N1CCN(C)CC1", "z-score": -0.94}
{"smiles": "COc1ccc(C2=Nn3c(nnc3-c3ccccn3)SC2)cc1", "z-score": 0.562}
{"smiles": "COC(=O)c1nn2c(C(F)(F)F)cc(-c3ccc(Br)o3)nc2c1Br", "z-score": -1.65}
{"smiles": "Cc1cc(C)nc(N(C#N)CC(=O)N(c2ccccc2)C(C)C)n1", "z-score": -1.19}
{"smiles": "CC1(C)CC(N(Cc2ccco2)C(=O)Cc2ccccc2)CCO1", "note": "(stereo not given)", "z-score": -0.358}
{"smiles": "O=C(c1ccc(=O)oc1)N1CCOCC1", "z-score": 1.26}
{"smiles": "CCOC(=O)C1CCCN(c2nc3ccccc3nc2C(C#N)C(=O)OCCOC)C1", "note": "(stereo not given)", "z-score": 0.574}
{"smiles": "COC(=O)CSc1nc(N)c2c3c(sc2n1)CCCC3", "z-score": -2.1}
{"smiles": "Cc1c(C(Nc2ccccn2)c2ccccc2)c(=O)n(-c2ccccc2)n1C", "note": "(stereo not given)", "z-score": -0.885}
{"smiles": "CSc1nc(N)nc(SCC(=O)OC(C)C)c1C#N", "z-score": -1.22}
{"smiles": "CCOC(=O)c1c(CNCCN(CC)CC)n(C)c2cc(Br)c(OC)cc12", "z-score": -0.115}
{"smiles": "COc1ccc(/C(O)=C2/C(=O)C(=O)N(CCCN(C)C)C2c2ccccc2)cc1OC", "note": "(stereo not given)", "z-score": -0.204}
{"smiles": "Nc1nnc(CSc2ccc(Cl)cc2)s1", "z-score": 0.155}
{"smiles": "Fc1ccc2[nH]c3c(N4CCN(C5CCCCC5)CC4)ncnc3c2c1", "z-score": -1.35}
{"smiles": "COC(=O)C(NC(C)=O)(Nc1ccccc1)C(=O)OC", "z-score": 1.28}
{"smiles": "CN(C)C/C(Cl)=C(\\Cl)c1ccccc1", "z-score": -1.42}
{"smiles": "Cc1[nH]c2ccc3c(ncn3CCC#N)c2c1C", "z-score": -0.136}
{"experiment": "Primary imaging screen for DUSP6 inhibitors that restore phospho-Erk in transfected HeLa cells, chemical complementation (AID 609)", "details": "HeLa MKP-3 transfected, phospho-Erk imaging KS statistic; measured here: nuclear c-Myc green intensity z-score; at 10 µM; cells stimulated with TPA for 15 min"}
{"smiles": "N#CC1=C(SCc2ccccc2)NC2=C(C(=O)CCC2)C1c1ccc2c(c1)OCO2", "note": "(stereo not given)", "z-score": -1.14}
{"smiles": "CC(=O)C1=C(O)C(=O)N(c2cccc(C(=O)O)c2)C1c1ccccc1F", "note": "(stereo not given)", "z-score": 0.7}
{"smiles": "Cc1[nH]nc2cn[nH]c12", "z-score": 1.09}
{"smiles": "CCCCOc1ccc(CSC(CC(=O)O)C(=O)O)cc1", "note": "(stereo not given)", "z-score": -0.895}
{"smiles": "O=S(=O)(c1ccccc1)N1CCC(N2CCCCCC2)CC1", "z-score": -0.622}
{"smiles": "COc1cccc(C2/C(=C(\\O)c3ccc4c(c3)OCCO4)C(=O)C(=O)N2CCN(C)C)c1", "note": "(stereo not given)", "z-score": -0.131}
{"smiles": "CC1(C)CC(=O)C(C=NCC(O)c2ccccc2)=C(O)C1", "note": "(stereo not given)", "z-score": 1.23}
{"smiles": "Cc1ccccc1C(=O)c1ccc2c(c1)n(C)c(=O)n2C", "z-score": -1.34}
{"smiles": "COC(=O)C(NC(C)=O)(Nc1ccc(Br)cc1)C(=O)OC", "z-score": 0.746}
{"smiles": "CCOC(=O)CSc1nc(N)c(C#N)c(-c2ccc(OC)cc2)c1C#N", "z-score": 1.58}
{"smiles": "COc1cccc(/C(O)=C2/C(=O)C(=O)N(CCCN(C)C)C2c2cccc(Cl)c2)c1", "note": "(stereo not given)", "z-score": -0.754}
{"smiles": "O=C(O)CC(NCc1ccco1)C(=O)OCC1CCCO1", "note": "(stereo not given)", "z-score": -1.18}
{"smiles": "CNc1oc(-c2ccc(Cl)cc2)nc1C#N", "z-score": -0.483}
{"smiles": "O=C(O)CCCC(=O)Nc1ccn(-c2ccccc2)n1", "z-score": -2.05}
{"smiles": "CCOC(=O)C1=C(C)N=C2SC(C)C(=O)N2C1c1ccc(OC(C)=O)c(OC)c1", "note": "(stereo not given)", "z-score": -1.84}
{"smiles": "CCOc1cccc(-c2nn3c(-c4ccco4)nnc3s2)c1", "z-score": -0.476}
{"smiles": "COc1ccc(/C(O)=C2/C(=O)C(=O)N(c3ncccn3)C2c2ccc(OC)c(OC)c2)cc1", "note": "(stereo not given)", "z-score": 0.795}
{"smiles": "COc1cccc2c(=O)c(SC(F)(F)C(F)C(F)(F)F)c(C)[nH]c12", "note": "(stereo not given)", "z-score": 2.52}
{"smiles": "COc1ccccc1N(O)C1CC(=O)N(c2ccc(F)cc2)C1=O", "note": "(stereo not given)", "z-score": 1.54}
{"smiles": "CC1CN(C2CCN(S(=O)(=O)c3ccccc3)CC2)CC(C)O1", "note": "(stereo not given)", "z-score": -1.71}
{"smiles": "CC(C)OC(=O)c1nn2c(C(F)(F)F)cc(-c3ccc(Br)o3)nc2c1Br", "z-score": -0.277}
{"smiles": "O=S(=O)(c1ccc(Cl)cc1)N1CCC(N2CCCCCC2)CC1", "z-score": -1.42}
{"smiles": "CCCCNC(=O)N1CCOCCOCCN(C(=O)NCCCC)CCOCCOCC1", "z-score": -1.56}
{"smiles": "C=CCc1c(C)c(C#N)c2nc3ccccc3n2c1N1CCN(C)CC1", "z-score": -0.784}
{"smiles": "COc1ccc(C2=Nn3c(nnc3-c3ccccn3)SC2)cc1", "z-score": 0.488}
{"smiles": "COC(=O)c1nn2c(C(F)(F)F)cc(-c3ccc(Br)o3)nc2c1Br", "z-score": -0.461}
{"smiles": "Cc1cc(C)nc(N(C#N)CC(=O)N(c2ccccc2)C(C)C)n1", "z-score": -0.154}
{"smiles": "CC1(C)CC(N(Cc2ccco2)C(=O)Cc2ccccc2)CCO1", "note": "(stereo not given)", "z-score": 2.8}
{"smiles": "O=C(c1ccc(=O)oc1)N1CCOCC1", "z-score": -0.649}
{"smiles": "CCOC(=O)C1CCCN(c2nc3ccccc3nc2C(C#N)C(=O)OCCOC)C1", "note": "(stereo not given)", "z-score": 2.29}
{"smiles": "COC(=O)CSc1nc(N)c2c3c(sc2n1)CCCC3", "z-score": 0.19}
{"smiles": "Cc1c(C(Nc2ccccn2)c2ccccc2)c(=O)n(-c2ccccc2)n1C", "note": "(stereo not given)", "z-score": 0.0466}
{"smiles": "CSc1nc(N)nc(SCC(=O)OC(C)C)c1C#N", "z-score": -0.698}
{"smiles": "CCOC(=O)c1c(CNCCN(CC)CC)n(C)c2cc(Br)c(OC)cc12", "z-score": 0.118}
{"smiles": "COc1ccc(/C(O)=C2/C(=O)C(=O)N(CCCN(C)C)C2c2ccccc2)cc1OC", "note": "(stereo not given)", "z-score": -0.251}
{"smiles": "Nc1nnc(CSc2ccc(Cl)cc2)s1", "z-score": -0.0933}
{"smiles": "Fc1ccc2[nH]c3c(N4CCN(C5CCCCC5)CC4)ncnc3c2c1", "z-score": 0.234}
{"smiles": "COC(=O)C(NC(C)=O)(Nc1ccccc1)C(=O)OC", "z-score": -1.78}
{"smiles": "CN(C)C/C(Cl)=C(\\Cl)c1ccccc1", "z-score": -0.391}
{"smiles": "Cc1[nH]c2ccc3c(ncn3CCC#N)c2c1C", "z-score": 0.347}
